Laboratory results: PubChem BioAssay AID1645838 (ICCB-Longwood Screening Facility, Harvard Medical School, 2021)
Where “and” joins values, the source holds several entries; their conditions need not be identical. Equal values may be shown once. Screen size: about 2,000 compounds; about 100 (5%) were called active. No stated cut-off is given here; in the data, active means z-score above about 2; inactive means the rest. The entries come from a sample that favours actives as a whole. A structure can be active in one record and inactive in another.

Assay: modulators of mitochondrial supercomplex assembly, cell-based, luminescence, Hoechst nuclei count (AID 1645838);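 further: control cybrid cells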;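 on z-score: higher means more mitochondrial supercomplex formation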
Conditions: Cells, luminescence/Hoechst cell count ratio, supercomplex reporter; for z-score: stronger effect = higher value; for cell count: measured here: cell number, Hoechst nuclei count
[1] = library stock concentration (final well concentration not given) 46 uM
[2] = library stock concentration (final well concentration not given) 278 uM
[3] = library stock concentration (final well concentration not given) 1.67 mM
[4] = library stock concentration (final well concentration not given) 10 mM
[5] = library stock concentration (final well concentration not given) 80 uM
[6] = library stock concentration (final well concentration not given) 400 uM
[7] = library stock concentration (final well concentration not given) 2 mM

CCCC[C@H](C)C[C@H](O)/C=C/[C@H]1[C@H](O)CC(=O)[C@@H]1CCCCC(CC(=O)O)OC (stereo not given in full)
z-score: -0.235 (inactive) | cell count: 5180

CC(C)OC(=O)N1CCC(Oc2ncnc3c2cnn3-c2ccc(S(C)(=O)=O)cc2F)CC1
z-score [1]: -0.707 (inactive) | z-score [2]: -0.537 (inactive) | z-score [3]: -0.462 (inactive) | z-score [4]: -0.531 (inactive) | cell count [1]: 7670 | cell count [2]: 7400 | cell count [3]: 7330 | cell count [4]: 7200

CCCCC/C=C\C/C=C\CCCCCCCC(=O)O[C@H](COC(=O)CCCCCCCCCCCCCCC)COP(=O)(O)OCCN
z-score: -0.42 (inactive) | cell count: 5090

CC(C)(C)OC(=O)Nc1ccc(-c2cc(C(=O)NCCCCCCC(=O)NO)no2)cc1
z-score: 4.81 (active) | cell count: 3910

CC(C)(C)CC1NC(C(=O)NC2CCC(O)CC2)C(c2cccc(Cl)c2F)[C@]12C(=O)Nc1cc(Cl)ccc12 (stereo not given in full)
z-score [1]: -0.637 (inactive) | z-score [2]: -0.742 (inactive) | z-score [3]: -0.98 (inactive) | z-score [4]: -1.86 (inactive) | cell count [1]: 7790 | cell count [2]: 7430 | cell count [3]: 8360 | cell count [4]: 7510

CC(C)(C)C(O)C=Cc1ccc2c(c1)OCO2 (stereo not given)
z-score [5]: 0.0878 (inactive) | z-score [6]: 0.509 (inactive) | z-score [7]: 0.124 (inactive) | z-score [4]: 0.138 (inactive) | cell count [5]: 5100 | cell count [6]: 4800 | cell count [7]: 5050 | cell count [4]: 5260

CN1CCN(CCOc2cc(OC3CCOCC3)c3c(Nc4c(Cl)ccc5c4OCO5)ncnc3c2)CC1
outcome (library stock 10 mM): inactive; censored for cell count | z-score [5]: 0.0594 (inactive) and -0.195 (inactive) | z-score [6]: 0.376 (inactive) and 0.19 (inactive) | z-score [7]: 1.62 (inactive) and 2.74 (active) | cell count [5]: 4300 and 6110 | cell count [6]: 4050 and 5610 | cell count [7]: 3190 and 3140

O=C1C(c2ccccc2)N(c2ccc(Br)cc2)C(=O)N1c1ccc(Br)cc1 (stereo not given)
z-score: -0.397 (inactive) | cell count: 4960

CC#CCC(C)C(O)C=CC1C(O)C[C@@H]2CC(=CCCCC(=O)O)C[C@@H]12 (stereo not given in full)
z-score [5]: -0.0626 (inactive) | z-score [6]: -0.295 (inactive) | z-score [7]: 0.193 (inactive) | z-score [4]: 0.43 (inactive) | cell count [5]: 5530 | cell count [6]: 5750 | cell count [7]: 5230 | cell count [4]: 4650

Cn1cc(-c2ccc3c(c2)CCN3C(=O)Cc2cccc(C(F)(F)F)c2)c2c(N)ncnc21
z-score [1]: -0.404 (inactive) | z-score [2]: -0.312 (inactive) | z-score [3]: -0.398 (inactive) | z-score [4]: 0.717 (inactive) | cell count [1]: 6450 | cell count [2]: 6260 | cell count [3]: 6230 | cell count [4]: 4040

COc1cccc(-c2cn(-c3ccc(CCN4CCC(O)CC4)cc3)c3ncnc(N)c23)c1
z-score [1]: -0.0662 (inactive) | z-score [2]: -0.203 (inactive) | z-score [3]: 0.503 (inactive) | z-score [4]: 6.01 (active) | cell count [1]: 6890 | cell count [2]: 6710 | cell count [3]: 6410 | cell count [4]: 2860

Nc1ncnc2c1c(-c1ccc(Oc3ccccc3)cc1)cn2C1CCCC1
z-score [5]: 0.00446 (inactive) | z-score [6]: 0.328 (inactive) | z-score [7]: 0.396 (inactive) | z-score [4]: 0.246 (inactive) | cell count [5]: 4810 | cell count [6]: 4230 | cell count [7]: 4080 | cell count [4]: 3660

CCCCCC(O)CCC1C(O)C[C@H]2Cc3c(cccc3OCC(=O)O)C[C@@H]12 (stereo not given in full)
z-score [5]: -0.232 (inactive) | z-score [6]: -0.452 (inactive) | z-score [7]: -0.204 (inactive) | z-score [4]: -0.825 (inactive) | cell count [5]: 6220 | cell count [6]: 5860 | cell count [7]: 5910 | cell count [4]: 6040

CCCCC/C=C\C/C=C\CCCCCCCC(=O)OCC(COC(=O)CCCCCCCCCCCCCCC)OC(=O)CCCCCCC/C=C\CCCCCCCC (stereo not given)
z-score: 0.273 (inactive) | cell count: 5490

CCCC(=O)Nc1nc(-c2ccccc2)cc(-c2ccccc2)n1
z-score [5]: -0.0977 (inactive) | z-score [6]: 0.0694 (inactive) | z-score [7]: -0.49 (inactive) | z-score [4]: -0.335 (inactive) | cell count [5]: 5390 | cell count [6]: 5300 | cell count [7]: 4980 | cell count [4]: 5140

O=C(Nc1nnc(-c2ccco2)o1)c1cc(-c2ccccc2)nc2ccccc12
z-score [1]: 0.451 (inactive) | z-score [2]: 0.815 (inactive) | z-score [3]: 0.151 (inactive) | z-score [4]: 2.24 (active) | cell count [1]: 6600 | cell count [2]: 6010 | cell count [3]: 6640 | cell count [4]: 4920

COC(=O)C(NC(=O)c1cc(-c2ccccc2)nc2ccccc12)c1ccccc1 (stereo not given)
z-score [1]: -0.299 (inactive) | z-score [2]: -0.209 (inactive) | z-score [3]: -0.176 (inactive) | z-score [4]: -0.0618 (inactive) | cell count [1]: 6610 | cell count [2]: 6570 | cell count [3]: 6890 | cell count [4]: 6540

CCCC/C=C/C=C/C=C\CCCCCCCC(=O)OC
z-score: 0.121 (inactive) | cell count: 4950

O=C(O)CCC/C=C\C[C@@H]1C(=O)C[C@@H](O)[C@@H]1/C=C/[C@@H](O)CCc1ccccc1
z-score: 0.113 (inactive) | cell count: 5100

O=C1C(Cc2ccc(O)cc2)N2C(=O)CCN(C(=O)NCc3ccccc3)C2CN1Cc1cccc2ccccc12 (stereo not given)
z-score [1]: -0.329 (inactive) | z-score [2]: -0.452 (inactive) | z-score [3]: -1.5 (inactive) | z-score [4]: -0.675 (inactive) | cell count [1]: 7210 | cell count [2]: 7220 | cell count [3]: 7090 | cell count [4]: 4220

CN(C)CCC1(c2ccc(Cl)cc2)Cc2ccccc2C(=O)O1 (stereo not given)
z-score [1]: -0.548 (inactive) | z-score [2]: -0.51 (inactive) | z-score [3]: -0.496 (inactive) | z-score [4]: 0.011 (inactive) | cell count [1]: 6980 | cell count [2]: 6360 | cell count [3]: 6480 | cell count [4]: 6170
